Screens: PubChem, Johns Hopkins Ion Channel Center
Compounds with a hit are over-represented: about 1.6% of the library has one in this group of screens.
KCNQ2 inh – KCNQ2 (rat) channel inhibition; O88943; CHO-K1 KCNQ2, FluxOR thallium flux, 20 min; active compounds read low; B-score at 10 µM; 310,000 tested, 1.1% active; AID 2156;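 active = fluorescence ratio B-score at most minus 3 library SDs, with starting brightness B-score within 2 library SDs, cut at about -5.5 in these data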
Target sequence (O88943 whole entry, looked up): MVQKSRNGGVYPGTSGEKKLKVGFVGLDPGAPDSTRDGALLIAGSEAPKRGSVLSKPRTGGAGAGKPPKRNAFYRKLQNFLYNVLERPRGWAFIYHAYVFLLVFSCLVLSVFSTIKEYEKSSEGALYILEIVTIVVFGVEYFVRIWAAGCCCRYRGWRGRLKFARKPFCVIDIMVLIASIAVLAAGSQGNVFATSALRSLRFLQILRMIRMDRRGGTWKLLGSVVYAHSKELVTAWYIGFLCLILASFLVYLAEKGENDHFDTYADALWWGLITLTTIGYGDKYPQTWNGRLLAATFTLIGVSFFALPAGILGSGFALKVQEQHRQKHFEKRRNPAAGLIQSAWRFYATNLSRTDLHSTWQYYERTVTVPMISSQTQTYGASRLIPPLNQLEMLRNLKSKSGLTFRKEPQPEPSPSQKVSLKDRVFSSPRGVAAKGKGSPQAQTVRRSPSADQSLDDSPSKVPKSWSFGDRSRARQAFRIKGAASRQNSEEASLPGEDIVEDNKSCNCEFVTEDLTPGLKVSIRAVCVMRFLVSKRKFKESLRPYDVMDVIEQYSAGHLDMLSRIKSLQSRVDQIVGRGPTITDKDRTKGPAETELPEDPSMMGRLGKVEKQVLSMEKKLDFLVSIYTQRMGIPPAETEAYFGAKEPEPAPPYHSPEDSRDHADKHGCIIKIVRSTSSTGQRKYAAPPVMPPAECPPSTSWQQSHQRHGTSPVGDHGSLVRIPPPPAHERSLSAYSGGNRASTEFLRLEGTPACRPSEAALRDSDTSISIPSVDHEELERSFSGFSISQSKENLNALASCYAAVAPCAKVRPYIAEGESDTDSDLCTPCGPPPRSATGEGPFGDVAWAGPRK
KCNQ2 enhance – potentiators of rat KCNQ2 potassium channel. O88943. CHO-K1 KCNQ2, FluxOR thallium flux fluorescence; active compounds read high. B-score at 10 µM. 310,000 tested, 0.54% active. AID 2239;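 active = fluorescence ratio B-score at least 3 SD of library B-scores, with initial fluorescence B-score within 3 of them, cut at about 5.3 in these data; same plate scores as AID 2156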;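 note: B-score of peak minus minimum over baseline fluorescence ratio after K+ and Tl+ stimulus; positive B-score means potentiation of KCNQ2 with more thallium influx and brighter signal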
Kir21 conf inh – confirmation of mouse Kir2.1 potassium channel inhibitors; 2,300 tested, 41% active; Tl flux remaining, % of negative control (active compounds read low), % at 10 µM; AID 2032; shares compounds with KCNQ2 enhance; Kir2.1-expressing cells, FluxOR thallium flux fluorescence; active compounds read low;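 active = Primary-screen hit whose thallium flux fell at least 3 control SD below untreated wells in both duplicates, with normal baseline fluorescence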;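 note: 0% = blank wells without stimulus and 100% = stimulated no-compound controls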
HEK293 Tl flux – counter-screen for Kir2.1 inhibitors: effect in parental HEK293 cells; shares compounds with KCNQ2 enhance; FluxOR thallium flux fluorescence; 0% = unstimulated blank wells; FluxOR signal as % of negative control (100 = no effect), % at 10 µM; AID 2105; 2,300 tested, 19% active;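 active = dye signal at least 3 control SD above or below untreated wells in both duplicates, raw fluorescence within 3, either direction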;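 note: percent is based on the flux ratio of peak minus minimum fluorescence over baseline F0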
CHO-K1 ctr – counter-screen for KCNQ2 potentiators: effect in parental CHO-K1 cells; shares compounds with KCNQ2 enhance; FluxOR thallium flux fluorescence; zero = vehicle mean+3SD, 100% = vehicle-minus-blank window; activity increase over 3SD of controls, % at 10 µM; 1,200 tested, 43% active; AID 2282;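 active = signal rise of at least 3 SD above the untreated control mean, in both duplicate wells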;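 note: counter screen of KCNQ2 potentiator hits so any rise reflects channel-independent effects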
KCNQ1 sel pot – selectivity of KCNQ2 potentiators: effect on human KCNQ1; shares compounds with KCNQ2 enhance; CHO KCNQ1 stable, FluxOR thallium flux fluorescence; beyond 3SD, as % of vehicle-control signal; activation over 3SD threshold, % at 10 µM; 1,200 tested, 28% active; AID 2283;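 active = fluorescence ratio rise of at least 3 SD of vehicle wells above their mean, in both replicate wells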;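 note: 0% = vehicle mean plus 3 SD and 100% = vehicle minus unstimulated blank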
KCNQ2 pot confirm – rat KCNQ2 channel potentiator confirmation; potentiation, less the hit threshold, % at 10 µM; 1,200 tested, 68% active; shares compounds with KCNQ2 enhance; CHO-KCNQ2 cells, FluxOR thallium flux fluorescence;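 active = fluorescence ratio rising 3 SD or more over the vehicle control mean in both replicates, plus primary screen hit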;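 note: peak minus minimum thallium fluorescence divided by baseline after K/Tl stimulus; 0% = vehicle mean plus 3 SD and 100% = vehicle minus unstimulated blank difference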
Kir2-1 sel – mouse Kir2.1 off-target activity of KCNQ2 potentiators. 1,200 tested, 2% active. HEK293 Kir2.1, FluxOR thallium flux fluorescence. shares compounds with KCNQ2 enhance. activity over 3SD threshold, % at 10 µM;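 active = fluorescence ratio rise of at least 3 SD above the vehicle-control mean, seen in both replicates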;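 note: 0% = vehicle mean plus 3 SD and 100% = vehicle minus no-stimulus blank window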
KCNQ2 W236L MoA – rat KCNQ2 W236L mutant potentiation by KCNQ2 potentiators; shares compounds with KCNQ2 enhance; CHO KCNQ2-W236L, automated patch clamp current; current increase over 3SD of negative controls (%), active compounds read high, % at 25 µM; 940 tested, 10% active;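 active = current increase at least 3 SD of the untreated controls above them in both duplicate recordings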
An asterisk follows results filed as active; i = inactive; / = no result given.

SMILES	KCNQ2 inh	KCNQ2 enhance	Kir21 conf inh	HEK293 Tl flux	others
Cc1cccc(NC(=O)CCCC(=O)OC(C)C(=O)c2ccccc2)c1 (centres undefined)	i	0.66	/	/
O=C(Nc1ccc(Br)c(C(F)(F)F)c1)c1ccc(C(F)(F)F)cc1	i	/	/	/
CN1CCN(CCCN2c3ccccc3Sc3ccc(Cl)cc32)CC1	-9.1*	-9.1	14%*	i
CCc1ccc(N2C(=O)CN(Cc3cccs3)C2=S)cc1	i	1.6	/	/
Cc1ccc(/C=C2/NC(=O)N(Cc3ccccc3F)C2=O)s1	i	/	/	/
CCN(CC)C(=O)c1sc2nc(-c3cccs3)cc(-c3cccs3)c2c1N	i	/	/	/
CCn1c(CNC(=O)c2cccc(C)c2)nnc1SCC(=O)N1CCOCC1	i	0.15	/	/
COc1cc(CNc2cccc(F)c2)cc(Br)c1O	i	11*	i	i	CHO-K1 ctr=2.4*;KCNQ1 sel pot=-8;KCNQ2 pot confirm=-6;Kir2-1 sel=-23
COc1ccc(CN(C)CC2CCCN(CCc3ccccc3C)C2)cc1O (centres undefined)	i	0.83	40%*	i
CCCOc1ccc(C(=O)NNC(=S)NC(=O)c2ccccc2)cc1	i	20*	i	i	CHO-K1 ctr=-5;KCNQ1 sel pot=3.3*;KCNQ2 pot confirm=-18;Kir2-1 sel=-29
COc1ccc(CN2CCC(C(=O)c3cccc(Cl)c3)CC2)cc1	i	0.01	/	/
O=C(Nc1cccc(F)c1)N(Cc1ccc(Cl)cc1)CC(O)C(F)(F)F (centres undefined)	i	6.7*	i	i	CHO-K1 ctr=-1;KCNQ1 sel pot=40*;KCNQ2 pot confirm=14*;Kir2-1 sel=-27;KCNQ2 W236L MoA=i
O=[N+]([O-])c1ccc(CN2CCN(c3ccc([N+](=O)[O-])cc3)CC2)cc1	i	/	/	/
CCOC(=O)CCNC(=O)c1ccc2nc(C3CCCCC3)oc2c1	i	2	/	/
Cc1ccc(NC(=S)NCc2cccs2)cc1	i	8.9*	i	i	CHO-K1 ctr=-3;KCNQ1 sel pot=-12;KCNQ2 pot confirm=14*;Kir2-1 sel=-29;KCNQ2 W236L MoA=i
CSc1ccc(CNCC(O)c2ccccc2)cc1 (centres undefined)	i	/	59%*	i
CS(=O)(=O)N(CC(=O)Nc1ccccc1-c1ccccc1)c1ccccc1	i	/	/	/
Cc1cccc(Nc2nc(NCc3ccco3)c3ccccc3n2)c1	i	/	62%*	i
O=C(CN(C(=O)c1csnn1)c1ccc(F)c(Cl)c1)NCc1ccc2c(c1)OCO2	i	0.49	/	/
COc1ccc(NC(=S)N2CCc3ccccc32)cc1OC	i	/	/	/
COCC(=O)NC1CCCCCC1	i	/	/	/
Cc1cc2cc(CNC(=O)c3ccc(C)c([N+](=O)[O-])c3)ccc2[nH]1	i	0.94	/	/
O=C(NCc1ccco1)c1nc2nc(-c3cccs3)cc(C(F)(F)F)n2n1	i	0.75	/	/
Cc1ccc(NC(=O)CSc2ccc3c(c2)OCCO3)nc1	i	/	/	/
O=C(c1cc([N+](=O)[O-])ccc1Cl)N1CCN(c2ccc(F)cc2)CC1	i	0.24	/	/
SMILES	KCNQ2 inh	KCNQ2 enhance	Kir21 conf inh	HEK293 Tl flux	others
Cc1ccc(/C=C/C(=O)C2C(=O)c3ccccc3C2=O)cc1	i	7.3*	i	146%*	CHO-K1 ctr=-18;KCNQ1 sel pot=-19;KCNQ2 pot confirm=-2;Kir2-1 sel=-32;KCNQ2 W236L MoA=i
O=C(CCN1C(=O)C2CCCCC2C1=O)NNC(=O)c1cccc(Cl)c1 (centres undefined)	i	0.27	/	/
CC(NCCCOc1cccc2ccccc12)c1ccccc1 (centres undefined)	i	/	14%*	i
CC(=O)c1cc2c(cc1NC(=O)c1ccc(Cl)cc1)OCCO2	i	0.02	/	/
CC(=O)Nc1cccc(OCC(=O)Nc2sccc2C(N)=O)c1	i	1.7	/	/
O=C(NC(=S)Nc1ccccc1Cl)c1csnn1	i	15*	i	408%*	CHO-K1 ctr=79*;KCNQ1 sel pot=-19;KCNQ2 pot confirm=72*;Kir2-1 sel=-18;KCNQ2 W236L MoA=i
Cc1ccc(C(O)(CNCc2ccccc2)c2ccccc2)cc1 (centres undefined)	i	/	46%*	i
COC(=O)c1ccc2c(c1)N(C)S(=O)(=O)c1cnc(SCC(=O)C(C)(C)C)nc1-2	i	1.5	/	/
COc1ccc(/C=N/Nc2nc(N3CCCC3)nc(N3CCCC3)n2)cc1	i	/	/	/
COc1ccc(S(=O)(=O)N(C)CC(=O)NC2CCCCC2)cc1Cl	i	0.01	/	/
CCCCCCC(O)(c1ccc(OC)cc1)C(CN1CCOCC1)c1ccccc1 (centres undefined)	i	6.4*	i	i	CHO-K1 ctr=-24;KCNQ1 sel pot=-9;KCNQ2 pot confirm=6.2*;Kir2-1 sel=-45;KCNQ2 W236L MoA=i
COc1ccc(CC(=O)Nc2ccc(N3CCCC3)c(C)c2)cc1	i	6.8*	34%*	i	CHO-K1 ctr=9.8*;KCNQ1 sel pot=57*;KCNQ2 pot confirm=22*;Kir2-1 sel=-99;KCNQ2 W236L MoA=i
CC(=O)N1CCOc2ccc(S(=O)(=O)N3CCN(c4cc(C)ccc4C)CC3)cc21	i	/	/	/
COc1cc(/C=C(\C#N)C(=O)Nc2ccccc2C(=O)O)cc(Cl)c1OC	i	/	/	/
Cc1ccc(-n2cc(-c3ccccc3)c3c(N4CCOCC4)ncnc32)cc1	i	/	/	/
C/C=C/c1ccc(OCC(O)CN2CCCCC2CC)c(OC)c1 (centres undefined)	i	/	/	/
Cc1nc2ccccc2nc1N1CCC(C)CC1	i	0.87	/	/
COC(=O)c1ccc(C(=O)OC)c(NC(=S)N2CCCC(C)C2)c1 (centres undefined)	i	0.38	/	/
CCCSC(=S)c1c(C)[nH]n(-c2ccccc2)c1=O	i	9.8*	i	424%*	CHO-K1 ctr=22*;KCNQ1 sel pot=-14;KCNQ2 pot confirm=54*;Kir2-1 sel=3.8*;KCNQ2 W236L MoA=i
C/C=C/C(=O)Nc1cccc(C(F)(F)F)c1	i	2.1	/	/
Cc1nn(C(C)(C)C)c(OC(=O)c2ccc(Br)o2)c1Sc1ccccc1	i	/	/	/
Cc1cc2[nH]c3c(c[n+](C)c4ccccc34)c2cc1C	i	/	i	i
CC1CCC(n2c(=S)[nH]c3ccccc3c2=O)CC1 (centres undefined)	i	11*	i	i	CHO-K1 ctr=-1;KCNQ1 sel pot=83*;KCNQ2 pot confirm=27*;Kir2-1 sel=-27;KCNQ2 W236L MoA=i
O=C(NC(=S)NCCc1ccc(Cl)cc1)c1ccco1	i	1.9	/	/
CC(=O)Nc1cc2nc(C)n(Cc3ccccc3)c2nc1C	i	/	/	/
O=[N+]([O-])c1ccc(Nc2ccccc2)c2nonc12	i	0.04	/	/
O=C(NC1CCCCCC1)C1CCN(C(=O)c2cccc(Cl)c2)CC1	i	/	/	/
COc1ccccc1C(=O)NNC(=O)C(=O)NC(C)(C)C	i	3.8	/	/
COC(=O)c1c(C(=O)OC)c(-c2cccc(F)c2)n2c1CS(=O)(=O)C2	i	0.08	/	/
COc1ccccc1OCCC(=O)OCC(=O)Nc1ccc(Br)cc1F	i	0.26	/	/
